# Source: PubChem (Sanford-Burnham Center for Chemical Genomics)
# TWEAK Fn14 block = blocks TWEAK-Fn14 interaction in a reporter cell assay; TWEAK-stimulated Fn14 reporter cells, luciferase luminescence, 8 h; inhibition, % at 10 µM; actives 2% (n = 360,000); in the data active = inhibition above about 50%
# CF NFkB inh = inhibitors of cystic fibrosis induced NF-kB. KKLEB NF-kB-GFP reporter, PAF-induced, GFP fluorescence overnight. inhibition, % at 5 µM. actives 0.86% (n = 360,000);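 active = at least 50% inhibition at 5 µM, scaled per plate between neutral and stimulator controls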;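 also: PAF is a Pseudomonas aeruginosa culture filtrate used as stimulus; plate controls were PAF-stimulated DMSO wells for no effect and unstimulated DMSO wells for full effect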
# KKLEB tox = CF airway cell cytotoxicity counter-screen. actives 0.36% (n = 360,000). activity change (cytotoxicity), % at 5 µM. KKLEB CF airway cells viability, ATPlite luminescence, overnight; stronger effect = lower value; cells stimulated with P. aeruginosa culture filtrate;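 active = corrected activity change at or below -50% at 5 µM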
# HIF-2a inh = inhibitors of HIF-2a; 786-0 RCC cells HIF-2a reporter, luciferase luminescence, overnight; inhibition, % at 18.8 µM; actives 0.72% (n = 360,000); AID 624352;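 active = inhibition of the luminescence signal of 40% or more relative to plate controls, in a single-dose primary screen at 18.75 µM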
# TROY signal inh = blocks TROY-dependent signaling in reporter cells; Q293 LMP1-TROYcd NF-kB luciferase reporter, 4 h; inhibition, % at 10 µM; actives 0.98% (n = 360,000); AID 1347056;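 active = compounds whose plate-normalised and pattern-corrected inhibition of the luciferase reporter signal at the single screening dose is 50% or more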
# Peg3 promoter = inhibitors of Peg3 promoter; HeLa PEG-Prom luciferase reporter, luminescence, overnight; inhibition, % at 20 µM; actives 1.7% (n = 360,000);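 active = inhibition of at least 50% at 20 µM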
# Starred values were filed as active, the others as inactive; x = no result shown. Most compounds without a hit are left out; they make up all but 4% or so of the library.
SMILES,TWEAK Fn14 block,CF NFkB inh,KKLEB tox,HIF-2a inh,TROY signal inh,Peg3 promoter
O=C1C=CC2=C3c4cc(O)c(O)cc4CC3(O)COC2=C1O (stereo not given),86*,19,-6,7,0,34
N#Cc1cc(-c2ccccc2)[nH]c1-c1nccc2ccccc12,56*,0,-10,-26,25,-16
COc1ccc(CCC(=O)Nc2c(-c3ccc(N(C)C)cc3)[nH][nH]c2=O)cc1,16,28,6,-14,14,9
CC(Sc1ccc([N+](=O)[O-])cn1)C(=O)Nc1nccs1 (stereo not given),2,-8,9,1,-7,14
CC(Sc1n[nH]c(N)n1)C(=O)C12CC3CC(CC(C3)C1)C2 (stereo not given),-10,-1,4,7,7,-11
COc1ccc(S(=O)(=O)N2CCCc3ccccc32)cc1OC,56*,0,1,-63,60*,6
COCCNC(=O)/C(C#N)=C/c1cn(CC(=O)NCc2ccco2)c2ccccc12,-22,-2,-4,10,-11,15
CCOC(=O)c1cc2c(=O)n3ccccc3nc2n(C)c1=NC(=O)c1c(-c2c(F)cccc2Cl)noc1C,-16,-7,10,10,-16,40
CCCCc1ccc(NC(=O)CSc2nc(=O)n(CCN(CC)CC)c3c2CCCC3)cc1,-8,34,-17,5,54*,49
COc1cc(NC(=O)Cc2ccc(S(=O)(=O)N3CCOCC3)s2)c(OC)cc1Cl,5,2,0,33,-6,35
Cc1ccccc1OCc1nnc(SCC(=O)Nc2ccc3nc(SCC(=O)NC(C)(C)C)sc3c2)n1C,89*,-20,-10,31,x,43
O=C(Nc1ccc2c(c1)OCO2)C1CC(=O)N(c2ccccc2)C1 (stereo not given),-3,-16,-9,0,3,2
CN(C(=O)c1ccc(S(=O)(=O)c2cccc(Cl)c2)c([N+](=O)[O-])c1)C1CCCCC1,92*,48,-19,34,56*,39
FC(F)(F)c1cccc(NC(=S)N(CCCN2CCCC2)Cc2cccn2Cc2ccc(Cl)cc2)c1,-49,36,-17,-21,-2,106*
COc1ccc(C)cc1NC(=O)N1CCCc2ccccc21,55*,-4,3,-13,70*,-2
N=C1S/C(=C\c2ccc(-c3cccc(Cl)c3)o2)C(=O)N1c1nccs1,90*,-59,12,1,-6,104*
Cc1ccc(-c2cnc3c(Nc4cccc(OC(F)(F)C(F)F)c4)nccn23)cc1,4,7,-6,-157,-8,-84
C/C(=C\c1ccc2c(c1)OCO2)C(=O)c1c(C)cc(C)[nH]c1=O,35,16,2,7,10,16
N#C/C(=C/c1cn(-c2ccccc2)nc1-c1cccc(S(=O)(=O)N2CCCC2)c1)C(=O)NCc1ccco1,-3,-19,3,20,-7,21
C[C@@H]1O[C@@H](OC[C@@H]2O[C@H](Oc3c(-c4ccc(O)cc4)oc4cc(O)cc(O)c4c3=O)[C@@H](O)[C@H](O)[C@H]2O)[C@H](O)[C@H](O)[C@H]1O,0,-10,3,8,8,-19
COc1ccccc1CC1(C)NC(=O)N(CC(=O)N2CCc3ccccc3C2)C1=O (stereo not given),7,5,0,-5,-12,-4
O=C(Nc1ccc2c(c1)OCCO2)c1ccc(Cl)cc1,25,-4,-21,-142,-40,-153
COC(=O)c1ccccc1-c1ccc(/C=N/NC(=O)c2cc3ccccc3o2)o1,20,-11,15,4,7,25
COC(=O)N1C(=O)[C@](c2ccccc2)(C2CCCCC2)N1C(=O)OC,51*,40,8,26,17,42
O=C(CSc1nccn1-c1ccccc1)c1ccc(Cl)cc1,-12,-16,4,-128,-9,-93
SMILES,TWEAK Fn14 block,CF NFkB inh,KKLEB tox,HIF-2a inh,TROY signal inh,Peg3 promoter
CCS(=O)(=O)c1ccc(N=Nc2ccc(O)c3ncccc23)c(OC)c1,65*,45,-27,12,39,48
CCCCn1c(=N)n(CC(O)COc2ccc(C)cc2)c2ccccc21 (stereo not given),-24,-8,-6,0,2,72*
CC1(C)CCc2cc(-c3ccnc(=S)[nH]3)ccc2O1,62*,4,-4,-74,50,-177
C=CCn1cnc2c(c1=O)c1nc3ccccc3nc1n2/N=C/c1cccc(OC)c1OC,11,-49,-1,-35,-31,61*
CCOC(=O)c1sc(NC(=O)Nc2ccccc2)cc1C,37,28,-51*,-252,32,-231
Cc1ccc(NC(=O)C2SC(=Nc3ccccc3)C(C(=O)Nc3ccc(Cl)cc3)=C2N)cc1 (stereo not given),-10,-3,5,-10,-29,-9
Cc1ccc(Nc2nc(CSc3nnc(-c4cccnc4)n3-c3ccccc3C)cs2)cc1,53*,23,-2,-20,51*,-8
COc1cc2c(cc1OC)-c1cc(Nc3ccc4c(c3)OCCO4)nc(=O)n1CC2,86*,27,-12,15,79*,-44
COc1ccc(Nc2ccc3c(c2)=NC2(CCCCC2)[N+]=3[O-])cc1,8,64*,-30,-50,-33,95*
COc1ccccc1N=Nc1ccc(O)c2ncccc12,42,-2,-20,-96,65*,20
O=C(Nc1nc2c(s1)CCCC2)c1ccc(S(=O)(=O)N2CCCc3ccccc32)cc1,69*,-17,4,-21,17,-8
CC12CCC(C(N)C1=O)C2(C)C (stereo not given),15,-11,7,-5,7,7
Cc1ccc(NC(=O)CSc2ccc(-c3ccc4c(c3)OCO4)nn2)cc1F,-25,-7,-2,-140,-69,-92
CCC(CO)[n+]1c(C)cc(/C=C2\Sc3ccccc3N2Cc2ccccc2)cc1C (stereo not given),-3,10,-6,-11,-47,62*
COc1ccc(C2C(Oc3ccccc3)C(=O)N2c2cc(C)ccc2C)cc1OC (stereo not given),-14,0,2,-5,-8,17
COc1ccc(C(=O)COC(=O)C2COc3ccccc3O2)c(OC)c1 (stereo not given),10,-13,12,8,-14,3
Cc1cccc(Nc2nc(N3CCOCC3)nc(N3CCOCC3)n2)c1,-5,51*,-14,29,0,7
COc1ccc(OCC(=O)NC2CCCCCCC2)cc1,-24,3,13,-95,-42,-62
CCCCSc1nc(CCC)cc(=O)[nH]1,92*,18,-13,19,-2,6
CCn1nc([N+](=O)[O-])c(C(C#N)c2nc3ccccc3n2C)c(Cl)c1=O (stereo not given),69*,43,-17,27,9,26
CN(C)C(=O)c1cccc(-c2cnc3c(NC=O)cc(-c4ccccc4Cl)cn23)c1,44,-15,19,-126,32,28
Cc1ccc(NC(=O)Nc2ccon2)cc1Cl,-12,23,-8,-118,-49,-140
CCC(C)N(CCNC(=O)c1ccc2c(c1)NC(=O)c1ccccc1S2)C1CCCCC1 (stereo not given),10,11,-25,6,-4,76*
O=C(Nc1cc(C(F)(F)F)ccc1-n1cncn1)c1cn2ccccc2n1,1,-27,11,-65,1,-5
O=c1c2ccccc2sn1-c1cccc(Cl)c1,8,60*,-2,-188,10,-42
